Data as given in PubChem BioAssay (Tox21).
Where “and” joins values, the source holds several entries; their conditions need not be identical. Equal values may be shown once. Inconclusive results are not listed. Where a call stands in place of a potency, no number is given. Some compounds were tested as several samples or in several runs, with calls that do not always agree. Calls of active or inactive are those of the source. Unless noted, calls come from the whole dose curve.

Columns and labels:
[1] = qHTS assay to identify small molecule agonists of the vitamin D receptor (VDR) signaling pathway - cell viability counter screen (AID 743224; active = well fitted curve in the direction sought with a large enough effect in the repeat runs; an effect the other way counts as inactive or inconclusive; note: nearly all actives have a fitted effect of over 50% in size; note: potency is the fitted concentration of half-maximal effect)
Summary of the method: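 In parallel with the bla FRET readout, cytotoxicity toward VDR-bla cells after 16 h compound exposure was assessed by CellTiter-Glo, with luminescence recorded after a 30 min room-temperature incubation.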

[2] = qHTS assay to identify small molecule antagonists of the vitamin D receptor (VDR) signaling pathway - cell viability counter screen (AID 743225; active = well fitted curve in the direction sought with a large enough effect in the repeat runs; an effect the other way counts as inactive or inconclusive; note: nearly all actives have a fitted effect of over 50% in size; note: potency is the fitted concentration of half-maximal effect)
Summary of the method: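 Same-well multiplex: following 16 h treatment of HEK 293T cells carrying a UAS-driven beta-lactamase reporter with compound and agonist (3 nM final), and a 2 h FRET substrate step, CellTiter-Glo was added and luminescence read after 30 min.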

[3] = qHTS assay to identify small molecule agonists of the NFkB signaling pathway (AID 1159509; active = well fitted curve in the direction sought with a large enough effect in the signal ratio in the repeat runs, not every such curve was filed as active; the % refers to the signal ratio; note: series mostly up to about 61 µM)
Summary of the method: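 Readout: FRET fluorescence, 405 nm excitation, 460/530 nm emission; beta-lactamase expression disrupts FRET. Cells: ME-180 stably carrying NF-kB-driven bla reporter. Compound exposure 5 hr, 37 C, 5% CO2.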

[4] = qHTS assay to identify small molecule agonists of the NFkB signaling pathway - cell viability counter screen (AID 1159515); note: series mostly up to about 61 µM; nearly all actives have a fitted effect of over 55% in size
Summary of the method: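 Plate 2,000 NFkB-bla ME-180 cells/well; incubate overnight. Add compounds, 5 hr at 37 C. Add FRET substrate, 1.5 hr RT. Add CellTiter-Glo, 30 min RT; read luminescence.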

[5] = qHTS assay to identify small molecule agonists of the endoplasmic reticulum stress response signaling pathway (AID 1159516; active = well fitted activation curve with a large enough effect in the signal ratio in the repeat runs, not every such curve was filed as active; the % refers to the signal ratio)
Summary of the method: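 Beta-lactamase expression from the ER stress response element in HeLa reporter cells is quantified with the LiveBLAzer B/G FRET substrate, read at 405 nm excitation after 2 hr at room temperature, following 5 hr compound treatment at 37 C.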

[6] = qHTS assay to identify small molecule antagonists of the retinoid-related orphan receptor gamma (ROR-gamma) signaling pathway - cell viability counter screen (AID 1159520; active = well fitted curve in the direction sought with a large enough effect in the repeat runs; an effect the other way counts as inactive or inconclusive; note: nearly all actives have a fitted effect of over 50% in size; note: potency is the fitted concentration of half-maximal effect)
Summary of the method: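 Tet-on ROR gamma CHO cells were given compounds for 2 hr, then doxycycline hyclate at 1 uM final, and incubated 16 hr at 37 C. Viability was measured as ATP content by CellTiter-Glo luminescence.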

[7] = target: Nuclear receptor ROR-gamma (Homo sapiens) (UniProt P51449); experiment: qHTS assay to identify small molecule antagonists of the retinoid-related orphan receptor gamma (ROR-gamma) signaling pathway (AID 1159521; active = well fitted curve in the direction sought with a large enough effect in the repeat runs; an effect the other way counts as inactive or inconclusive;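 note: CHO cells with doxycycline inducible ROR-gamma driving an RORE luciferase reporter; top concentration of the series differs between compounds; nearly all actives have a fitted effect of over 50% in size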)
Summary of the method: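 Inducible-expression reporter assay: doxycycline (1 uM final) switched on RORγ in CHO cells bearing a ROR response element-luciferase construct, with test compounds present from 2 h beforehand. Decreased luminescence after 16 h defined antagonist activity.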

[8] = qHTS assay to identify small molecule agonists of the AP-1 signaling pathway - cell viability counter screen (AID 1159525); note: nearly all actives have a fitted effect of over 55% in size; note: potency is the fitted concentration of half-maximal effect
Summary of the method: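 Same-well cytotoxicity counter screen of the Tox21 10K library in ME-180 cells. The readout is ATP-dependent luminescence after 5 h compound treatment. Data are normalised to DMSO and tetra n-octyl ammonium bromide controls.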

[9] = qHTS assay to identify small molecule agonists of the AP-1 signaling pathway (AID 1159526)
[10] = qHTS assay to identify small molecule agonists of the endoplasmic reticulum stress response signaling pathway - cell viability counter screen (AID 1159517)
Summary of the method: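 Steps: seed 1,500 ESRE-bla HeLa cells per well; incubate overnight at 37 C, 5% CO2; add compounds in DMSO for 5 hr; run FRET substrate 2 hr RT; add CellTiter-Glo, wait 30 min, read luminescence.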

In the case of `Clc1ccc(C(Cl)(Cl)Cl)cn1`, the Potency [1] is reported as “inactive”, the Potency [2] is reported as “inactive” and the outcome [3] is reported as “inactive”. The outcome [4] was “inactive”, the outcome [5] was “inactive” and the Potency [6] was “inactive”. For the same compound, the Potency [7] was “inactive”, the Potency [8] was “inactive” and the outcome [9] was “inactive”.
With `COC(=O)c1ccccc1CS(=O)(=O)NC(=O)Nc1nc(OC)cc(OC)n1` the Potency [1] was “inactive”, the outcome [3] was “inactive” and the outcome [4] was “inactive”. The outcome [5] was “inactive”, the Potency [6] was “inactive” and the Potency [7] was “inactive”. For the same compound, the Potency [8] was “inactive” and the outcome [9] was “inactive”.
In the case of `CCc1ccc(C2CCNCC2)cc1`, the Potency [1] is reported as “inactive”, the Potency [2] is reported as “inactive” and the outcome [3] is reported as “inactive”. The outcome [4] was “inactive”, the outcome [5] was “inactive” and the Potency [10] was “inactive”. The Potency [6] was “inactive”, the Potency [8] was “inactive” and the outcome [9] was “inactive”.
For `Cl/C=C/CCl`, the Potency [1] was “inactive”, the Potency [2] was “inactive” and the outcome [3] was “inactive”. The outcome [4] was “inactive”, the outcome [5] was “inactive” and the Potency [10] was “inactive”. For the same compound, the Potency [6] was “inactive”, the Potency [8] was “inactive” and the outcome [9] was “inactive”.
In the case of `COC(=O)[C@@H](N)CCCN/C(N)=N/[N+](=O)[O-]`, the Potency [1] is reported as “inactive”, the Potency [2] is reported as “inactive” and the outcome [3] is reported as “inactive”. For the same compound, the outcome [4] was “inactive”, the outcome [5] was “inactive” and the Potency [10] was “inactive”. The Potency [6] was “inactive”, the Potency [8] was “inactive” and the outcome [9] was “inactive”.
For `CN(C)CCN(C)C`, the Potency [1] was “inactive”, the outcome [3] was “inactive” and the outcome [4] was “inactive”. The outcome [5] was “inactive”, the Potency [6] was “inactive” and the Potency [7] was “inactive”. The Potency [8] was “inactive” and the outcome [9] was “inactive”.
With `CON(C)C(=O)Nc1ccc(Br)cc1` the Potency [1] was “inactive”, the Potency [2] was “inactive” and the outcome [3] was “inactive”. For the same compound, the outcome [4] was “inactive”, the outcome [5] was “inactive” and the Potency [10] was “inactive”. For the same compound, the Potency [6] was “inactive”, the Potency [8] was “inactive” and the outcome [9] was “inactive”.
For `CCSC(=O)Cl`, the Potency [1] was “inactive”, the Potency [2] was “inactive” and the outcome [3] was “inactive”. The outcome [4] was “inactive”, the outcome [5] was “inactive” and the Potency [10] was “inactive”. The Potency [6] was “inactive”, the Potency [8] was “inactive” and the outcome [9] was “inactive”.
For `CCNc1nc(Cl)nc(NC(C)(C)C)n1`, the Potency [1] was “inactive”, the Potency [2] was “inactive” and the outcome [3] was “inactive”. For the same compound, the outcome [4] was “inactive”, the outcome [5] was “inactive” and the Potency [10] was “inactive”. The Potency [6] was “inactive”, the Potency [8] was “inactive” and the outcome [9] was “inactive”.
For `CC(O)CCl` (stereo not given), the Potency [1] was “inactive”, the Potency [2] was “inactive” and the outcome [3] was “inactive”. The outcome [4] was “inactive”, the outcome [5] was “inactive” and the Potency [10] was “inactive”. The Potency [6] was “inactive”, the Potency [8] was “inactive” and the outcome [9] was “inactive”.
In the case of `O=C1C2CC=CCC2C(=O)N1SC(Cl)(Cl)Cl` (stereo not given), the Potency [1] is reported as “inactive and 6.81 µM (active)”, the Potency [2] is reported as “inactive and 21.5 µM (active)” and the outcome [3] is reported as “inactive”. For the same compound, the outcome [4] was “inactive”, the outcome [5] was “inactive” and the Potency [10] was “inactive”. The Potency [6] was “inactive and 1.9 µM (active)” and the Potency [8] was “inactive and 48.2 µM (active)”.
In the case of `C[C@]12C=CC(=O)C=C1CC[C@@H]1[C@@H]2CC[C@@]2(C)[C@H]1CC[C@]2(C)O`, the Potency [1] is reported as “inactive”, the Potency [2] is reported as “inactive” and the outcome [3] is reported as “inactive”. The outcome [4] was “inactive”, the outcome [5] was “inactive” and the Potency [10] was “inactive”. For the same compound, the Potency [6] was “inactive”, the Potency [8] was “inactive” and the outcome [9] was “inactive”.
